# Experimental data from PubChem BioAssay AID1159580 (chemical genetic matrix, 2015).
# Values joined by “and” are separate entries in the source; they are usually repeats but may differ in a detail not shown here. Equal entries are not always repeated. The whole screen tested about 5,500 compounds, of which about 2,000 (36%) were called active. Inconclusive results (about 18%) are left out. This is one part of the list. A number with no mark means an inactive call. Rule as the data show it: active = normalized growth mostly below about 0.91 (no sharp cut-off); inconclusive = no clear call, values can overlap the other calls; inactive = mostly above about 0.92.
# Assay: chemical genetic growth profiling, strain panel (AID 1159580);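 also: tested at 20 µM; growth read once vehicle control cultures reached saturation at 30 °C; 1 = growth at the plate median or of vehicle wells; lower values mean less growth of the strain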
# Conditions: S. cerevisiae deletion strains, growth OD
smiles,measurement,setting,value
OC(CCN1CCCCC1)(c1ccccc1)C1CCCCC1 (stereo unspecified),normalized growth,"locus YAL013W, strain DEP1, active compounds read low",1.01
same,normalized growth,"locus YAL021C, strain ccr4, active compounds read low",0.968
same,normalized growth,"locus YAL026C, strain drs2, active compounds read low",0.994
same,normalized growth,"locus YAL030W, strain snc1, active compounds read low",0.97
same,normalized growth,"locus YAL040C, strain CLN3, active compounds read low",1.06
same,normalized growth,"locus YBL061C, strain skt5, active compounds read low",0.979
same,normalized growth,"locus YBR009C, strain hhf1, active compounds read low",0.993
same,normalized growth,"locus YBR021W, strain FUR4, active compounds read low",0.998
same,normalized growth,"locus YBR023C, strain chs3, active compounds read low",0.977
same,normalized growth,"locus YBR171W, strain sec66, active compounds read low",0.974
same,normalized growth,"locus YBR229C, strain ROT2, active compounds read low",1.01
same,normalized growth,"locus YBR231C, strain swc5, active compounds read low",0.957
same,normalized growth,"locus YBR279W, strain paf1, active compounds read low",0.984
same,normalized growth,"locus YCL011C, strain gbp2, active compounds read low",0.978
same,normalized growth,"locus YCL016C, strain dcc1, active compounds read low",0.993
same,normalized growth,"locus YCL029C, strain bik1, active compounds read low",1
same,normalized growth,"locus YCL061C, strain MRC1 (second series), active compounds read low",0.981
same,normalized growth,"locus YCL061C, strain MRC1, active compounds read low",0.966
same,normalized growth,"locus YCL069W, strain vba3, active compounds read low",0.974
same,normalized growth,"locus YCR088W, strain abp1, active compounds read low",0.98
same,normalized growth,"locus YDL005C, strain med2, active compounds read low",0.972
same,normalized growth,"locus YDL035C, strain GPR1, active compounds read low",1.01
same,normalized growth,"locus YDL040C, strain nat1, active compounds read low",0.98
same,normalized growth,"locus YDL074C, strain BRE1, active compounds read low",0.999
same,normalized growth,"locus YDL101C, strain DUN1, active compounds read low",1.01
same,normalized growth,"locus YDL134C, strain PPH21, active compounds read low",1.01
same,normalized growth,"locus YDL185W, strain tfp1, active compounds read low",1
same,normalized growth,"locus YDL192W, strain arf1, active compounds read low",1.01
same,normalized growth,"locus YDR001C, strain nth1, active compounds read low",0.969
same,normalized growth,"locus YDR069C, strain doa4, active compounds read low",0.948
same,normalized growth,"locus YDR101C, strain arx1, active compounds read low",0.995
same,normalized growth,"locus YDR137W, strain rgp1, active compounds read low",1.02
same,normalized growth,"locus YDR150W, strain NUM1, active compounds read low",1.02 and 0.996
same,normalized growth,"locus YDR159W, strain sac3, active compounds read low",0.998
same,normalized growth,"locus YDR162C, strain NBP2, active compounds read low",1.01
same,normalized growth,"locus YDR195W, strain ref2",0.927
same,normalized growth,"locus YDR297W, strain sur2, active compounds read low",0.965
same,normalized growth,"locus YDR318W, strain mcm21, active compounds read low",0.991
same,normalized growth,"locus YDR334W, strain swr1, active compounds read low",0.975
same,normalized growth,"locus YDR335W, strain msn5, active compounds read low",0.975
same,normalized growth,"locus YDR363W, strain ESC2, active compounds read low",0.954
same,normalized growth,"locus YDR388W, active compounds read low",0.996
same,normalized growth,"locus YDR392W, strain spt3, active compounds read low",1.01
same,normalized growth,"locus YDR502C, strain sam2, active compounds read low",0.998
same,normalized growth,"locus YEL003W, strain gim4, active compounds read low",0.975
same,normalized growth,"locus YEL037C, strain rad23, active compounds read low",0.969
same,normalized growth,"locus YEL061C, strain CIN8 (second series), active compounds read low",0.974
same,normalized growth,"locus YEL061C, strain CIN8, active compounds read low",1.01
same,normalized growth,"locus YER002W, strain NOP16, active compounds read low",1.03
same,normalized growth,"locus YER015W, strain faa2, active compounds read low",0.976
same,normalized growth,"locus YER016W, strain bim1, active compounds read low",1
same,normalized growth,"locus YER110C, active compounds read low",1
same,normalized growth,"locus YER111C, strain swi4, active compounds read low",0.961
same,normalized growth,"locus YER155C, strain BEM2 (second series), active compounds read low",0.929
same,normalized growth,"locus YER155C, strain BEM2, active compounds read low",0.791 (active)
same,normalized growth,"locus YER167W, strain BCK2, active compounds read low",1.01
same,normalized growth,"locus YFR010W, strain ubp6, active compounds read low",0.975
same,normalized growth,"locus YGL078C, strain dbp3, active compounds read low",0.991
same,normalized growth,"locus YGL086W, strain mad1, active compounds read low",0.993
same,normalized growth,"locus YGL167C, strain pmr1, active compounds read low",0.961
same,normalized growth,"locus YGL173C, strain kem1, active compounds read low",0.934
same,normalized growth,"locus YGL227W, strain vid30, active compounds read low",0.982
same,normalized growth,"locus YGL240W, strain doc1, active compounds read low",0.961
same,normalized growth,"locus YGL248W, strain PDE1, active compounds read low",1.01
same,normalized growth,"locus YGL253W, strain hxk2, active compounds read low",0.97
same,normalized growth,"locus YGR078C, strain PAC10, active compounds read low",0.996
same,normalized growth,"locus YGR135W, strain pre9, active compounds read low",0.985
same,normalized growth,"locus YGR229C, strain SMI1, active compounds read low",1 and 0.945
same,normalized growth,"locus YGR252W, strain gcn5, active compounds read low",0.975
same,normalized growth,"locus YHR013C, strain ard1, active compounds read low",0.971
same,normalized growth,"locus YHR027C, strain rpn1, active compounds read low",0.988
same,normalized growth,"locus YHR030C, strain SLT2, active compounds read low",1.02 and 0.961
same,normalized growth,"locus YHR079C, strain IRE1 (second series), active compounds read low",0.992
same,normalized growth,"locus YHR079C, strain IRE1, active compounds read low",0.99
same,normalized growth,"locus YHR094C, strain hxt1, active compounds read low",1
same,normalized growth,"locus YHR129C, strain ARP1, active compounds read low",1.01
same,normalized growth,"locus YHR142W, strain chs7, active compounds read low",0.978
same,normalized growth,"locus YHR200W, strain rpn10, active compounds read low",1
same,normalized growth,"locus YIL066C, strain RNR3, active compounds read low",1.01
same,normalized growth,"locus YIL073C, strain SPO22, active compounds read low",1.05
same,normalized growth,"locus YIL125W, strain kgd1, active compounds read low",1
same,normalized growth,"locus YIR030C, strain dcg1, active compounds read low",0.999
same,normalized growth,"locus YJL092W, strain hpr5, active compounds read low",0.954
same,normalized growth,"locus YJL095W, strain BCK1 (second series), active compounds read low",0.971
same,normalized growth,"locus YJL095W, strain BCK1, active compounds read low",0.984 and 0.98
same,normalized growth,"locus YJL115W, strain asf1, active compounds read low",0.961
same,normalized growth,"locus YJL129C, strain trk1, active compounds read low",0.953
same,normalized growth,"locus YJL134W, strain LCB3, active compounds read low",1.01
same,normalized growth,"locus YJL154C, strain vps35, active compounds read low",0.971
same,normalized growth,"locus YJL164C, strain tpk1, active compounds read low",1.01
same,normalized growth,"locus YJL166W, strain qcr8, active compounds read low",0.925
same,normalized growth,"locus YJL168C, strain set2, active compounds read low",0.991
same,normalized growth,"locus YJL187C, strain SWE1 (second series), active compounds read low",1.01
same,normalized growth,"locus YJL187C, strain SWE1, active compounds read low",0.975
same,normalized growth,"locus YJR043C, strain POL32, active compounds read low",1.01
same,normalized growth,"locus YJR066W, strain TOR1, active compounds read low",0.93
